# HT1080-NT tox = qHTS for induction of synthetic lethality in tumor cells producing 2HG: qHTS for the HT-1080-NT fibrosarcoma cell line; HT-1080-NT fibrosarcoma viability, CellTiter-Glo ATP luminescence, 48 h; hit rate 1.6% among 360,000; Potency, µM (series often up to 46.1 µM), for the others: top-dose activity, negative = less viability, usual class: cytotoxic;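 further: NT is the 2HG producing partner of a matched IDH1 knockdown line; 0% = DMSO-treated cells and -100% = media-only wells without cells; nearly all actives have a fitted effect of over 55% in size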
#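 Read-out is CellTiter-Glo luminescence after 10 minutes at room temperature, following 48 hours' compound treatment of HT-1080-NT cells (750 cells/well, RPMI, 5% FBS, 37 degrees C).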
# HT1080 IDH1KD tx = qHTS for induction of synthetic lethality in tumor cells producing 2HG: qHTS for the HT-1080-IDH1KD cell line; HT-1080 IDH1 knockdown viability, ATP luminescence, 48 h; Potency, µM (series often up to 46.1 µM), inactives show at the top dose activity, negative = toxicity, most hits filed as cytotoxic; hit rate 2% among 360,000; AID 686971, 2013;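 further: 0% = DMSO wells and -100% = cell-free medium wells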
#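 IDH1KD HT-1080 cells, 750/well, RPMI + 5% FBS; compound pinned after 2 h settling; 48 h, 37 °C; CellTiter-Glo luminescence; % activity normalised to DMSO and no-cell wells; curves fitted, classed by r2 and efficacy.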
# DT40 TDP1 no CPT = qHTS for Inhibitors of human tyrosyl-DNA phosphodiesterase 1 (TDP1): qHTS in cells in absence of CPT. DT40 Tdp1-/- hTDP1 cells, no CPT, ATP luminescence, 48 h. Potency, µM (highest dose often 46.2 µM), without a hit: top-dose activity change, negative = growth inhibition, hits mostly inhibitors. hit rate 15% among 420,000. AID 686978, 2013; further: on the % scale 0 is the no-effect control and ±100 the full control effect; nearly all actives have a fitted effect of over 55% in size
#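 Cells were dispensed at 400 per well, compounds added by pin tool, plates incubated ≥48 hr at 37 °C, then CellTiter-Glo added for 30 min at room temperature before luminescence reading. Line: DT40 Tdp1-/- complemented with hTDP1; camptothecin omitted.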
# TGFb SMAD3 inh = qHTS for Inhibitors of TGF-b; AID 588855, 2011; hit rate 1.2% among 410,000; Potency, µM (highest dose often 46.1 µM), for inactives: at the top dose activity, negative = inhibition, actives largely listed as inhibitors; HepG2 CAGA-GFP TGF-b/SMAD3 reporter, GFP fluorescence, 18 h; TGF-beta stimulated, 500 pg/mL final; further: on the % scale 0 is the no-effect control and ±100 the full control effect; nearly all actives have a fitted effect of over 65% in size
#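 HEPG2 CAGA-GFP, 1000 cells/well; 2 h settle, 37 C; cpd via pin tool; TGF-b 500 pg/mL final; 18 h, 37 C; GFP imaging ex488/em500-530; %Activity normalised to -TGF-b and +DMSO controls; CRC fit, curve class.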
# HepG2 viability = qHTS for Inhibitors of TGF-b: Cytotox Counterscreen | HepG2 CAGA-GFP viability, ATP luminescence, 18 h | hit rate 0.76% among 410,000 | Potency, µM (titrated, usually from 46.1 µM), for inactives: at the top dose activity change, negative = cytotoxicity, most hits filed as cytotoxic
#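 HepG2 CAGA-GFP cells (1000/well, DMEM with 1% FBS) received compound, then TGF-beta at 500 pg/mL final, and were incubated 18 hours at 37 degrees C. Viability was read by CellTiter-Glo luminescence. Media-only wells were set as complete cell-killing and DMSO as no toxicity.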
# TDP1 cell CPT = qHTS for Inhibitors of human tyrosyl-DNA phosphodiesterase 1 (TDP1): qHTS in cells in presence of CPT; chicken DT40 Tdp1-/-;hTDP1 cells + 20 nM CPT, ATP luminescence, 48 h; Potency, µM (series often up to 46.2 µM), without a hit: at the highest dose activity change, negative = growth inhibition, usual class: inhibitors; hit rate 12% among 420,000; AID 686979, 2013; further: on the % scale 0 is the no-effect control and ±100 the full control effect; nearly all actives have a fitted effect of over 55% in size
#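 Cell growth measured by CellTiter-Glo luminescence after a minimum 48 h, 37 C compound exposure with 20 nM CPT in Tdp1-knockout DT40 cells stably expressing hTDP1, seeded 400/well; qHTS titration format.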
# The depositor's hits bear a star; ? = inconclusive; · = no result shown. In the library only some 17% were active in any assay of this set; here they are far more common. The call rests on the fitted dose curve; in most records, active means well fitted curve in the direction sought with a large enough effect; inconclusive means small, poorly fitted or top-dose-only effect, or another doubt; inactive means no such curve, though single readings can be large; an effect the other way counts as inactive or inconclusive. Potency means the concentration at half of the fitted maximal effect.
SMILES,HT1080-NT tox,HT1080 IDH1KD tx,DT40 TDP1 no CPT,TGFb SMAD3 inh,HepG2 viability,TDP1 cell CPT
CCCCN(Cc1ccco1)C(=O)c1cc2c(s1)-c1c(C)cccc1OC2,·,·,23µM*,?,-22%,?
CN(/N=C/c1c[nH]c2ccccc12)c1cnn(-c2ccc(F)c(Cl)c2)c(=O)c1Cl,1%,-17%,26µM*,1%,-11%,26µM*
Cc1ccccc1NS(=O)(=O)c1ccc(S(=O)(=O)N2CCCC2)cc1,3%,1%,?,-16%,-22%,-28%
CCOc1ccc(NC(=O)c2sc3nc(-c4ccc(OC)cc4)cn3c2C)cc1,·,·,7.3µM*,2%,-26%,16µM*
O=C(NC(O)C(=O)c1ccccc1)c1ccccn1 (stereo not drawn),-6%,4%,?,-6%,-1%,23µM*
CCN(CC)C(=O)C1CCCN(C(=O)c2cc(COc3cccc(OC)c3)on2)C1 (stereo not drawn),0%,1%,-27%,?,-72%,-17%
CCOC(=O)c1ccc(NC(=O)N2CCN(c3cccc(OC)c3)CC2)cc1,-4%,12%,18µM*,-16%,-23%,?
O=C(Cc1ccccc1)Nc1cc([N+](=O)[O-])ccc1N1CCOCC1,-6%,-4%,-12%,9%,-11%,-20%
O=C(N/N=C/c1ccsc1)c1cc(-c2ccncc2)nc2ccccc12,4.6µM*,?,3.3µM*,?,9%,3.7µM*
N#Cc1ccc2[nH]cc(C3c4cc(F)ccc4C=C(c4ccsc4)N3c3ccc(C#CCCO)cc3)c2c1 (stereo not drawn),?,15µM*,18µM*,·,·,?
CN[C@H]1C[C@H]2c3[nH]c4ccc(-c5cccc(C)c5)cc4c3CCN2C[C@H]1[C@H](C)O,16µM*,?,12µM*,?,-124%,7.3µM*
O=C(Nc1ccccc1C(=O)OCc1cc(=O)n2c3c(sc2n1)CCCC3)c1ccccc1,·,·,?,?,-32%,21µM*
COc1ccc(NS(=O)(=O)c2ccc(NC(=O)c3ccc(CN4CCOCC4)cc3)cc2)cc1,-32%,?,23µM*,-2%,3%,18µM*
Brc1cccc(-c2nc3c4ccccc4ccn3c2Cc2ccsc2)c1,-11%,-12%,?,-9%,-6%,26µM*
COc1ccc2c(c1)c1c(c(=O)n(-c3ccccc3)c(=O)n1CC(=O)NCc1ccc(C)cc1)n2C,·,·,-30%,-10%,-12%,-23%
O=C(NCC1CCCO1)C1CCCN1C(=O)Nc1ccc(Cl)c(Cl)c1 (stereo not drawn),14%,5%,7%,11%,1%,-3%
COc1ccccc1NC(=O)Cn1c(=O)n(-c2cccc(Cl)c2)c(=O)c2c1c1cc(C)ccc1n2C,·,·,-6%,-2%,-41%,-8%
CCOC(=O)c1c(NC(=O)C(=O)N/N=C/c2ccc(O)c(OC)c2)sc2c1CCCCC2,-19%,3%,23µM*,3%,-19%,?
COc1ccc(S(=O)(=O)N2CCN(C/C=C/c3ccccc3)CC2)cc1F,-8%,-3%,?,-25%,5%,2%
CC(C)(O)c1[nH]c2ccc(C#N)cc2c1C(C)(C)O,-6%,3%,-22%,10%,4%,6%
COc1cc2c3c(c1)C(C)=CC(C)(C)N3C(=O)C2=O,10µM*,3.3µM*,0.82µM*,?,3%,0.73µM*
CCNC(=O)C1(C)CCN(C(=O)c2cccc3ccccc23)C1 (stereo not drawn),24%,21%,3%,0%,-15%,2%
OC(c1ccccc1)c1nc(-c2ccc(Cl)cc2)cs1 (stereo not drawn),?,?,?,-15%,-28%,?
Oc1cc(O)c(/C=C/c2ccnc3ccccc23)c(O)c1,·,·,-18%,-1%,4%,11%
COc1ccccc1CNC(=O)c1ccc2nc(CCc3ccccc3)oc2c1,·,·,-26%,31%,-12%,?
SMILES,HT1080-NT tox,HT1080 IDH1KD tx,DT40 TDP1 no CPT,TGFb SMAD3 inh,HepG2 viability,TDP1 cell CPT
CCOC(=O)c1c(Nc2ccccc2)sc(/C=C2\C=Nc3ccccc32)c1O,?,?,?,-1%,-20%,21µM*
COCC(=O)N1CCCC(C(=O)c2ccc(-c3ccccc3)c(F)c2)C1 (stereo not drawn),-9%,-12%,15µM*,-1%,-7%,21µM*
Cc1ccc(C)c(Oc2cc(NN3CCCCC3)c([N+](=O)[O-])cc2[N+](=O)[O-])c1,14%,12%,-22%,-4%,1%,?
Cc1ccc(C(C)(C)C)c(SCC(=O)Nc2nnc(C)s2)c1,3%,-14%,-12%,-14%,-11%,2%
O=C1NC(c2cccs2)Nc2sc3c(c21)CCCC3 (stereo not drawn),-7%,-1%,3.3µM*,23%,3%,4.1µM*
O=C(C(=O)N1CCN(c2ccccc2)CC1)c1ccccc1,28%,19%,-1%,·,·,14%
Cc1ncsc1C(=O)Nc1nc2c(s1)CCCC2,?,?,?,-22%,-57%,-29%
O=C(/C=C/c1ccc(-c2ccccc2[N+](=O)[O-])o1)c1ccc(Br)cc1,?,?,16µM*,-17%,-19%,?
COc1cccc(Nc2nc(-c3sc(NC(=O)c4ccccc4)nc3C)cs2)c1,?,-25%,21µM*,5%,-37%,18µM*
O=C(c1cn(-c2ccccc2)nc1-c1cccc(Br)c1)N1CCOCC1,-1%,-2%,?,13%,2%,-21%

# Screens deposited in PubChem BioAssay by National Center for Advancing Translational Sciences (NCATS).
